Results published in PubChem BioAssay AID1508600 (Functional Genomics Laboratory (NCATS/FGL), 2020).
Among all 53,000 sequences or so, about 3,700 (7%) were called active.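 How the source made its calls: active means gene knockdowns whose robust z-score for IL-1 alpha signal is at least 2 or at most -2, so actives lie on both sides; inactive means the rest.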 Only a selection was taken, and actives are over-represented in it overall.

Assay: Components of the Cytosolic LPS Sensing Pathway: Gene Identification via Genome-wide siRNA Screen;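 further: robust z of the log signal after scaling to non-targeting control siRNA wells of the plate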
Details: RAW264.7 macrophages, IL-1a HTRF, actives lie on both sides, screened at 100 nM (by protocol), cells primed 5 h with Pam3CSK4 first
Procedure, shortened: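 Knockdown: 100 nM siRNA, 48h, RAW264.7. Stimulation: Pam3CSK4 5 h, then LipidA via TransIT-TKO 24 h. Output: supernatant IL-1a HTRF, negative-control-normalized, log robust z-score; viability by CellTiter-Glo.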

Sequence | z-score
CCAGAGAUUCCCACACGUCTT against Havcr1 | -1.37 (inactive)
GCAUUAAAAACCCUUUUUGTT against B230354K17Rik | 1.68 (inactive)
GGAGAAUUUAGAGCUACCATT against Atg10 | -1.56 (inactive)
GGUGGAUAUAAUAAUUGACTT against Tgfbr3 | 1.06 (inactive)
GCUCAGUGGACAUGCUCUATT against Hpse | -0.502 (inactive)
GGAAUACGGAAUCAUGGUUTT against Ift52 | -0.0653 (inactive)
GGCGACAGCGUAAAAGUACTT against Lyst | -0.347 (inactive)
GGCUUUAUAUGAAACUCCUTT against Acrv1 | -2.01 (active)
CGGAUUACAAACCAUAAAATT against Mex3b | -0.497 (inactive)
GGUCAAUUCCCAUACCCUGTT against Tfr2 | -1.23 (inactive)
GAUGGACAAACGGAAGUGCTT against Iapp | 0.322 (inactive)
GCUUUAAGUACUUUAACGCTT against Ncr1 | 1.04 (inactive)
GGAAGAAGAACUGAAGACATT against Ctnnbl1 | 2.22 (active)
CGCAUAGAGCCUGUCCUCATT against Spink1 | -1.57 (inactive)
GGCUUAUGACGAAUUAGUCTT against Ubn2 | 0.274 (inactive)
GGCAUUCCUCUUGAAUAUUTT against Dck | -0.805 (inactive)
GGUAAUGAUCCAUUCACCATT against Ly75 | -1.47 (inactive)
GGCUGACUUCGUUUUCAUGTT against Derl3 | -2.01 (active)
GCUGAUCCAACUGGAAUCUTT against Cep164 | 0.61 (inactive)
GGUCAAGACGGUCUACCGATT against Rab3d | -0.571 (inactive)
GGACAUGAUCGACGACUACTT against Zfyve28 | 0.109 (inactive)
CCUUAUAAGAAAGAUAGACTT against Nhlrc2 | -0.591 (inactive)
GCAUGUUUUGGUGUAUAGUTT against Arl4a | -1.81 (inactive)

Sequence | z-score
GGAUGUUGGCAGCCGAACATT against St3gal2 | -0.684 (inactive)
GGGCUUCUUUGACCUCAUCTT against Kdelr1 | -2.71 (active)
UUGAACAGUGGAACAAUGATT against Fbxo27 | 2.59 (active)
GCUAACAACGUGUGCUUCUTT against Fam20a | -0.174 (inactive)
GGAUCUUUACAUCUCUAACTT against Krtap31-1 | 1.58 (inactive)
GGUCACGAUUCUGUCAGACTT against Ctnnal1 | 3.57 (active)
GGACAAAGAUGAAUAUGUGTT against Spag6l | -0.34 (inactive)
GGAUCAAUUGGCACUAGACTT against Zfp787 | -1.31 (inactive)
GGCCAAUUCCAGUGAGAUGTT against Lgsn | -0.0795 (inactive)
CCGUCACUUUUAACCAUGUTT against Speg | 4.19 (active)
GGGCGACUUAUUUUUUGUUTT against Zfp111 | 0.333 (inactive)
GCAGUGGUAGAACAUCCAATT against Bhmt2 | 0.585 (inactive)
GGCUAUGAAUAAACUUUUCTT against Olfr1016 | 0.429 (inactive)
GGUUACAAAAGAACCAGAUTT against Pik3c2g | 1.66 (inactive)
GCAAACGGACACUUGGAAUTT against Hmx1 | -0.9 (inactive)
GCGCAUUGUGUUCUGGUCUTT against Zswim4 | -1.55 (inactive)
GGUGGAAGACUUCAGUGAATT against Clgn | 0.384 (inactive)
GCACUCUCUACUCUAUUAATT against Ackr2 | 2.68 (active)
GGACUACCUAUGGUUAAAATT against Nup93 | -1.58 (inactive)
GGCUUAUCAUACCUGGUUGTT against Olfr691 | 0.404 (inactive)
GGCUGUCAUCCAAGAACUUTT against Mtcp1 | 0.176 (inactive)
GCCACGAAGGUACUAUGUATT against Tbce | 0.176 (inactive)
GGCUCACACUCCUGUUAAUTT against Fam20c | -1.02 (inactive)

Sequence | z-score
GCACUGUUUGUGCAAACAATT against C130071C03Rik | -2.22 (active)
GGAAUGCAUGAUGAUGUCATT against Prl7a2 | -0.783 (inactive)
GCAGAUGCGCUUGGAACUUTT against Pde4b | 0.0658 (inactive)
GCCUCCAACUGAACAAAUUTT against Tnfrsf14 | 0.0618 (inactive)
GGGACUCAACCUAUAUCUUTT against Gnpat | 0.118 (inactive)
GGAAUGCUUAAAGCUUUAATT against Clasp2 | 0.353 (inactive)
GAACACAAAUCUAGUAGACTT against Olfr1109 | 0.278 (inactive)
UGUGGUGAACCCAAUGCACTT against Klk1b22 | -3.28 (active)
GGUAUCUUCUCUUGGAAAATT against Tex12 | -0.533 (inactive)
GGACCCAAGAAGUUUUAUUTT against Zbbx | 1.3 (inactive)
CCACAUGUCACAUCUUUUCTT against Mrpl47 | 0.16 (inactive)
GCCUAUGCAGCUCUCUCUGTT against Acat3 | 0.772 (inactive)
GGAUACAUUCCAGACAUACTT against Map3k2 | -0.0192 (inactive)
GCCUUUGUGUUACAAUAUGTT against Fermt2 | 0.487 (inactive)
GCACCAUUCUAGGAGUCAUTT against Lonp2 | -0.504 (inactive)
GGUGUCCACAUUAAAUUACTT against Foxb1 | 2.21 (active)
GGAGCAUCUCUCCAGAUUGTT against Igsf9 | 0.567 (inactive)
GCCACUGUACCUUAUUGGUTT against Msrb1 | 0.331 (inactive)
CCAUUAAUAAAGCGUGGGUTT against Cacybp | 0.562 (inactive)
GGGAUUUAGCACAAGAUACTT against Brinp3 | 0.606 (inactive)
GCUGCUCGUUAAAGCCGGATT against Ankrd6 | 2.92 (active)
GGUUGUCUGGAAUUUCCAUTT against Immp2l | 3.81 (active)
